This is an account of results in PubChem BioAssay (EPA / NIEHS).

Each structure is given as a SMILES string. Active and inactive are the calls of the source. How the source made its calls: active means hit-call score of the fitted dose curve at least 0.9, where 1 is the maximum; inactive means score below 0.9.

Experiment [1] is described as follows: ATG_CRE_CIS: Attagene CIS-FACTORIAL HepG2 Assay for human cAMP Responsive Element (CRE) binding protein 3 (AID 2282926). The settings on record: HepG2 CRE cis-reporter, Attagene multiplexed mRNA; actives raise or lower the signal. In a few lines:
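Liver-derived HepG2, transfected with a CRE-containing reporter panel, exposed 24 h; transcript levels sized and quantified by capillary electrophoresis of labelled amplicons; signal changes either way referenced to vehicle.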

Experiment [2] concerns the target CCAAT/enhancer-binding protein beta (Homo sapiens) (UniProt P17676). The experiment in a line: ATG_C_EBP_CIS: Attagene CIS-FACTORIAL HepG2 Assay for human CCAAT/Enhancer Binding Protein (C/EBP) beta (AID 2282927). The settings on record: HepG2 Attagene cis-factorial transcription factor reporter; actives raise or lower the signal. An outline of the steps: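 Changes in reporter mRNA, rather than exogenous chimeric receptor activity, reflect native C/EBP signalling in transfected HepG2 cells dosed for 24 h; transcripts are detected by RT-PCR and capillary electrophoresis.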

Experiment [3] in a line: ATG_CMV_CIS: Attagene CIS-FACTORIAL HepG2 Assay for human CMV (Internal Marker) (AID 2282928).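 Further: endpoint acts as a background internal control marker rather than a target.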 To be noted: HepG2 CMV promoter reporter, transcription factor profiling; actives raise or lower the signal. In a few lines: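 Readout: fluorescent reporter cDNA fragments separated by capillary electrophoresis after RT-PCR and HpaI cut. Cells: HepG2 carrying transfected cis-promoter reporter constructs, dosed 24 h. Endpoint serves as background internal-marker control, fit bidirectionally versus DMSO.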

Experiment [4] can be described thus: ATG_DR4_LXR_CIS: Attagene CIS-FACTORIAL HepG2 Assay for human Liver X Receptor (LXR), DR4 submotif (AID 2282929). To be noted: HepG2 Attagene DR4 cis-reporter, mRNA transcription; actives raise or lower the signal. In a few lines: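 Readout: reporter transcript fluorescence after RT-PCR and capillary electrophoresis, fitted bidirectionally against DMSO controls. Human HepG2 liver cells carried transiently transfected multiplexed reporter constructs; endogenous transcription factor activity measured 24 h post-dosing.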

Experiment [5] can be described thus: ATG_AP_1_CIS: Attagene CIS-FACTORIAL HepG2 Assay for human Activator Protein 1 (AP-1) (AID 2282931). The settings on record: HepG2 Attagene cis-factorial AP-1 reporter mRNA; actives raise or lower the signal. In a few lines:
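Reporter transcripts were measured 24 h after dosing by RT-PCR and capillary electrophoresis of fluorescent fragments. Cells: HepG2 carrying transfected cis-regulated reporter constructs reading endogenous factor activity. Gain or loss fitted against DMSO.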

Experiment [6] can be described thus: ATG_AP_2_CIS: Attagene CIS-FACTORIAL HepG2 Assay for human Activator Protein 2 (AP-2) (AID 2282932). To be noted: HepG2 AP-2 cis-reporter, Attagene transcription factor profiling; actives raise or lower the signal. An outline of the steps:
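Endogenous transcription factor activity is reported through transfected multiplex reporter constructs in HepG2, after 24 h of compound exposure. Transcripts were quantified by RT-PCR and capillary electrophoresis of fluorescent fragments. Bidirectional fit against DMSO.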

Experiment [7] in a line: ATG_BRE_CIS: Attagene CIS-FACTORIAL HepG2 Assay for human Bone Morphogenetic Protein (BMP) Response Element (BRE) (AID 2282933). The settings on record: HepG2 BMP response element reporter, Attagene transcription factor profiling; actives raise or lower the signal. An outline of the steps:
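Endogenous transcription factor activity at a BMP response element was monitored in transfected HepG2 cells 24 h after dosing. Fluorescent RT-PCR products were resolved by capillary electrophoresis, and activity was fitted in both directions versus DMSO.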

Experiment [8] has as its target Retinoic acid receptor alpha (Homo sapiens) (UniProt P10276). The experiment is described as follows: ATG_DR5_RAR_CIS: Attagene CIS-FACTORIAL HepG2 Assay for human Retinoic Acid Receptor Alpha (RARE), DR5 submotif (AID 2282934).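 On AC50: reporter responds to endogenous RAR alpha beta and gamma in HepG2 not RARA alone.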 To be noted: HepG2 Attagene cis-factorial RARE DR5 reporter, mRNA; actives raise or lower the signal. An outline of the steps:
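HepG2, transient cis-reporter transfection, 24 h exposure. mRNA readout: RT-PCR, FAM label, HpaI cut, capillary electrophoresis. DMSO baseline, gain/loss fitting.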

The target in experiment [9] is Transcription factor E2F1 (Homo sapiens) (UniProt Q01094). The experiment is described as follows: ATG_E2F_CIS: Attagene CIS-FACTORIAL HepG2 Assay for human E2F Transcription Factor 1 (AID 2282935). To be noted: HepG2 Attagene cis-reporter, E2F reporter RNA transcripts; actives raise or lower the signal. In a few lines: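 Gain or loss of reporter transcript, fitted against DMSO, reflects E2F1-driven transcription. Transiently transfected HepG2 dosed 24 h before RNA isolation. Quantified by fluorescent RT-PCR products separated by capillary electrophoresis.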
Chain of Transcription factor E2F1 (Homo sapiens) (Q01094 whole entry, looked up): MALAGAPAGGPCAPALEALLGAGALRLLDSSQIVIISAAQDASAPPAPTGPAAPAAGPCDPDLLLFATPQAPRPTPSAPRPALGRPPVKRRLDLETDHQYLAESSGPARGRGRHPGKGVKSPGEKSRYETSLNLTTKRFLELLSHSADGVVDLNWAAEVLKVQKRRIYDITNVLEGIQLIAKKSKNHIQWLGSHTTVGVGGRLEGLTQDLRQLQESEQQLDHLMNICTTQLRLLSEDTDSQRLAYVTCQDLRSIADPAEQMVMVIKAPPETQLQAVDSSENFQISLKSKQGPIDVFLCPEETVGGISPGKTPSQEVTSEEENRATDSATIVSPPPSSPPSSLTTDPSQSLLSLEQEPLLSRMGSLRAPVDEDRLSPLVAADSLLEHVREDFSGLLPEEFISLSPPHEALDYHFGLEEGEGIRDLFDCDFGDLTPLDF

For experiment [10], the target named is Aryl hydrocarbon receptor (Homo sapiens) (UniProt P35869). The experiment in a line: ATG_Ahr_CIS: Attagene CIS-FACTORIAL HepG2 Assay for human Aryl Hydrocarbon Receptor (Ahr) (AID 2282930). To be noted: HepG2 AhR cis-factorial reporter transcription; actives raise or lower the signal. An outline of the steps:
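HepG2, transient MRTU (cis) transfection, 24 h exposure. RNA → cDNA → PCR → 6-FAM primer extension → HpaI 2 h 37 C → CE. Fit: bidirectional, DMSO baseline.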

Chain of Aryl hydrocarbon receptor (Homo sapiens) (P35869 whole entry, looked up): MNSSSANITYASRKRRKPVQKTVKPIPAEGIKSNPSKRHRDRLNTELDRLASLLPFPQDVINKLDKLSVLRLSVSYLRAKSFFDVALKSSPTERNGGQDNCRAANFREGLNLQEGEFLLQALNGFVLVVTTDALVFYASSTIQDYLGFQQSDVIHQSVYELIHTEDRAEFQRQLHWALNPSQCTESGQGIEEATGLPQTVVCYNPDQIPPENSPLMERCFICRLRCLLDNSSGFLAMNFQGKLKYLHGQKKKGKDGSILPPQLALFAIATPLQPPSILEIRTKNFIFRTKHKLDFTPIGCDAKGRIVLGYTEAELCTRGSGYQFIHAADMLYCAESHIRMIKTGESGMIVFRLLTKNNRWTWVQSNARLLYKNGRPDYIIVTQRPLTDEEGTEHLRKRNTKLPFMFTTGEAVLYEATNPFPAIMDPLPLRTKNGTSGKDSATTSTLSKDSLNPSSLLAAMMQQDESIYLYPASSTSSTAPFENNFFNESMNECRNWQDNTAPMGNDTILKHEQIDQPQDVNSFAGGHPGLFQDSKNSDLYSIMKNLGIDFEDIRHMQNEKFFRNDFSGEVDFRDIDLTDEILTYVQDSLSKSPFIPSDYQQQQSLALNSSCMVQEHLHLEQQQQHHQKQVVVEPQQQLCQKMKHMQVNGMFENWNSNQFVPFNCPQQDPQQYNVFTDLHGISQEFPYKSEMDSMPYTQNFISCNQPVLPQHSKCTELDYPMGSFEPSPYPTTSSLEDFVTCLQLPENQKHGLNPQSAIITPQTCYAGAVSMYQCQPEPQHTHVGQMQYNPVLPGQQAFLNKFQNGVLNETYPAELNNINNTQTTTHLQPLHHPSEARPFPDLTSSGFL
Chain of CCAAT/enhancer-binding protein beta (Homo sapiens) (P17676 whole entry, looked up): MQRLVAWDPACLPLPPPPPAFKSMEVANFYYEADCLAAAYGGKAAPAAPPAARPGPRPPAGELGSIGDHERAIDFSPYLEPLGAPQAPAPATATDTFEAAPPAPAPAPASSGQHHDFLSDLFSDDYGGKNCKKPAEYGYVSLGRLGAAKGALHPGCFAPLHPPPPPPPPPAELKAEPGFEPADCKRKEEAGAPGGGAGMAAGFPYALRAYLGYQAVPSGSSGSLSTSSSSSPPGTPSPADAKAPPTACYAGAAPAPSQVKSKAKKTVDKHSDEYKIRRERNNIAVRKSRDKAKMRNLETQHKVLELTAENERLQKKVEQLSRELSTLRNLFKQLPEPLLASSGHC
Chain of Retinoic acid receptor alpha (Homo sapiens) (P10276 whole entry, looked up): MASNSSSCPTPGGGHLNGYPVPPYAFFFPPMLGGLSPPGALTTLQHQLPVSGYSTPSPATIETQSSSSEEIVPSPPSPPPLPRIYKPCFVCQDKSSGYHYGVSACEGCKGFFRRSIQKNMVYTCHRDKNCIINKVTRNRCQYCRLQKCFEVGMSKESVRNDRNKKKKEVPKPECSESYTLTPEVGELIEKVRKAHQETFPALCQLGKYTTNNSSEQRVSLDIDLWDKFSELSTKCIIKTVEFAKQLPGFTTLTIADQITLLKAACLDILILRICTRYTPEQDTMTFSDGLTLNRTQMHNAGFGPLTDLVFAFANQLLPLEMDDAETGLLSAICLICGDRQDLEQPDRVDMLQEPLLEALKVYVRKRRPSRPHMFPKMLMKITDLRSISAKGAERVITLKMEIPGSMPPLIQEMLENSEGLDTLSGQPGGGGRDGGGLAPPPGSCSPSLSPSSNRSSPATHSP

For `CCCCCCCCO[C@@H]1O[C@H](CO)[C@@H](O)[C@H](O)[C@H]1O`, the call in experiment [1], in experiment [2], in experiment [3], in [4], in experiment [5] and in experiment [6] was inactive. The molecule was called inactive in experiment [7], in experiment [8] and in experiment [9].

As a reminder, the AC50 is the concentration giving half of the maximal activity seen. With `OC1CCCCCCCCCCC1`, the outcome in experiment [1], in experiment [2], in experiment [5], in experiment [6], in experiment [7] and in experiment [8] was inactive. Besides, the call in experiment [9] was inactive. Moreover, the AC50 is 75.4 µM (active) in experiment [3] and 40.5 µM (active) in [4].

Turning to `CC1=CC[C@H]2C[C@@H]1C2(C)C`, the molecule was classed as inactive in experiment [1], in [2], in experiment [3], in [4], in experiment [5] and in [6]. Further, the molecule was called inactive in experiment [8] and in [9].

Regarding `O=C(c1ccccc1)C1CCC1`, the call in [1], in [2], in experiment [3], in [10], in [5] and in experiment [7] was inactive. For the same molecule, the result in [8] and in experiment [9] was inactive.

As to `C[C@]12C=CC(=O)C=C1CC[C@@H]1[C@@H]2[C@@H](O)C[C@@]2(C)[C@H]1CC[C@]2(O)C(=O)CO`, the result in experiment [1], in [2], in experiment [3], in experiment [10], in experiment [6] and in [7] was inactive. Further, the molecule was called inactive in experiment [8] and in experiment [9].

With `O=C(Nc1cccc(C(F)(F)F)c1)c1cc(Br)cc(Br)c1O`, the AC50 in [1] is 100 µM (active); in experiment [3], 160 µM (active); in experiment [6] it was 5.76 µM (active); in [7], 1.08 µM (active). For the same molecule, the outcome in [2], in experiment [10], in experiment [5] and in [8] was inactive.

Regarding `CCc1ccc2c(c1)C(=O)c1ccccc1C2=O`, the result in experiment [1], in [2], in experiment [3], in experiment [5], in experiment [6] and in experiment [7] was inactive. For the same molecule, the outcome in [8] and in experiment [9] was inactive. Also, the AC50 in [10] is 5.39 µM (active).

As for `CCCCC/C=C\C/C=C\CCCCCCCC(=O)OC`, the molecule was classed as inactive in [1], in [2], in experiment [3], in experiment [10], in experiment [6] and in experiment [9]. In addition, the AC50 was 132 µM (active) in [5], 126 µM (active) in experiment [7] and 71.2 µM (active) in [8].

Turning to `CC(=O)Nc1ccc2c(c1)Cc1cc(NC(C)=O)ccc1-2`, the molecule was classed as inactive in [1], in [2], in [3], in [4], in [5] and in experiment [6]. In addition, the molecule was classed as inactive in experiment [7], in experiment [8] and in experiment [9].

As for `CCCCCC(C)O` (configuration not stated), the molecule was classed as inactive in experiment [1], in experiment [2], in experiment [3], in [4], in experiment [5] and in experiment [6]. Also, the result in experiment [7], in experiment [8] and in experiment [9] was inactive.

Take `c1cc(N(CC2CO2)CC2CO2)ccc1OCC1CO1` (configuration not stated): the AC50 was 12.6 µM (active) in experiment [1], 91.5 µM (active) in experiment [3], 25.8 µM (active) in [6] and 83.1 µM (active) in experiment [8]. Further, the result in experiment [2], in experiment [10], in experiment [5] and in [9] was inactive.

Regarding `O=c1n(CCO)c(=O)n(CCO)c(=O)n1CCO`, the molecule was called inactive in [1], in [2], in experiment [3], in [10], in [5] and in experiment [6]. The molecule was classed as inactive in [7], in experiment [8] and in experiment [9].

As for `CCc1nccnc1C`, the call in [1], in experiment [2], in experiment [3], in experiment [10], in [5] and in experiment [6] was inactive. Besides, the outcome in experiment [7], in experiment [8] and in experiment [9] was inactive.

Consider `CCCCCCCCCCc1ccccc1`, for which the call in [1], in [2], in experiment [3], in [10], in experiment [5] and in [6] was inactive. Moreover, the outcome in experiment [7] and in [9] was inactive. Moreover, the AC50 in experiment [8] was 84.7 µM (active).

In the case of `NC(CO)(CO)CO`, the molecule was classed as inactive in experiment [1], in [2], in [3], in experiment [4], in experiment [5] and in experiment [6]. In addition, the molecule was classed as inactive in experiment [7], in [8] and in [9].

`Cc1cccc(N(C)C(=S)Oc2ccc3ccccc3c2)c1`: the result in experiment [1], in experiment [2], in experiment [3], in experiment [4], in experiment [5] and in experiment [6] was inactive. For the same molecule, the outcome in experiment [7], in experiment [8] and in experiment [9] was inactive.

With `CCOC(=O)c1ccc(N(C)C)cc1`, the result in experiment [1], in experiment [2], in experiment [3], in [4], in [5] and in experiment [6] was inactive. In addition, the molecule was called inactive in experiment [7], in experiment [8] and in [9].

On to `CCCCCCOC(=O)C(C)CC` (configuration not stated), for which the call in experiment [1], in experiment [2], in experiment [3], in experiment [10], in experiment [5] and in experiment [6] was inactive. The result in experiment [7], in experiment [8] and in experiment [9] was inactive.
